This is part of a sample that, as a whole, favours compounds with a hit. Of some 83,000 tested, about 20% had one in any assay.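 How to read the values: 0–100, growth inhibition (40 = 60% inhibited); 0, no net growth; -100 to 0, cell death (-40 = 40% of starting cells died; -100 = all dead).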 Values without a mark were called inactive. The source made the active and inactive calls. Rule for the calls: active = growth percent below 10; inactive = the rest.
Test system: SF-295 CNS
Assay: NCI-60 one-dose screen, 48 h (100 = growth as untreated, 0 = no growth, -100 = all killed)
Settings: 10 µM

| Structure (SMILES) | growth |
| --- | --- |
| O=C1c2ccccc2CCC1(Br)Br | 105% |
| O=C(CNS(=O)(=O)Cc1ccccc1)NNc1ccccc1 | 26.2% |
| COc1ccc(N)c2c1C(=O)c1ccccc1C2=O | 103% |
| COc1cc(N)ccc1Nc1c2ccccc2nc2ccccc12 | 91.5% |
| Cc1cc(C)c(N2C(=O)CC(Sc3ccccc3N)C2=O)c(C)c1 (centres undefined) | 47.5% |
| CCC(=O)Oc1ccc(/C=N/NC(N)=S)nc1 | 97.4% |
| ClCCn1c(CCl)nc2ccc(Cl)cc21 | 25.3% |
| Cc1cc(Cl)ccc1NC(=O)/C(Cl)=C1/Sc2ccccc2NC1=O | 118% |
| CCOC(=O)[C@]1(Br)CC[C@@]1(Br)C(=O)OCC | 108% |
| COc1ccc2c(c1)[nH]c1c(/C=C/c3ccccc3)nccc12 | 59.2% |
| N#C/C(=C/N1C(=O)/C(=C/c2ccc([N+](=O)[O-])cc2)SC1=S)c1nc2ccccc2s1 | 86.8% |
| CN(C)CCNc1cccc2sc3ccc(O)cc3c(=O)c12 | -12.9% (active) |
| NCc1c(O)ccc2ccccc12 | 75.5% |
| O=C1c2cccc3cc([N+](=O)[O-])cc(c23)C(=O)N1CCN1CCCC1 | 11% |
| Cc1cc(O)c2c(c1O)C(=O)C13C(=C2O)C(=O)C2C(O)C1C1C(O)C3C(=O)C3=C(O)c4c(O)cc(C)c(O)c4C(=O)C321 (centres undefined) | -30.2% (active) |
| CC1CCC2(C(=O)O)CCC3(C)C(=CCC4C5(C)CC(O)C(O)C(C)(CO)C5C(O)CC43C)C2C1C (centres undefined) | 112% |
| COc1ccc2oc(-c3ccc(Cl)cc3)c(N3CCN(C)CC3)c2c1 | -54.5% (active) |
| Cc1cc(N=C2C=CC(=[N+](C)C)C=C2)c(N)cc1N | 90.8% |
| O=[N+]([O-])c1cc(S(=O)(=O)Nc2ccccc2)ccc1Cl | 97.2% |
| O=c1[nH]cc(/C=N\Nc2ccccc2)c(=O)[nH]1 | 45.5% |
| O=C(NC(=S)Nc1ccccn1)c1ccccc1 | 104% |

Test system: SF-539 CNS
Assay: as above
Settings: 10 µM

| Structure (SMILES) | growth |
| --- | --- |
| O=C1c2ccccc2CCC1(Br)Br | 16.9% |
| O=C(CNS(=O)(=O)Cc1ccccc1)NNc1ccccc1 | 61.4% |
| COc1ccc(N)c2c1C(=O)c1ccccc1C2=O | 101% |
| Cc1cc(C)c(N2C(=O)CC(Sc3ccccc3N)C2=O)c(C)c1 (centres undefined) | 88% |
| ClCCn1c(CCl)nc2ccc(Cl)cc21 | -43.9% (active) |
| Cc1cc(Cl)ccc1NC(=O)/C(Cl)=C1/Sc2ccccc2NC1=O | 94% |
| CCOC(=O)[C@]1(Br)CC[C@@]1(Br)C(=O)OCC | 104% |
| COc1ccc2c(c1)[nH]c1c(/C=C/c3ccccc3)nccc12 | 52.1% |
| N#C/C(=C/N1C(=O)/C(=C/c2ccc([N+](=O)[O-])cc2)SC1=S)c1nc2ccccc2s1 | 91.9% |
| CN(C)CCNc1cccc2sc3ccc(O)cc3c(=O)c12 | 35.9% |
| NCc1c(O)ccc2ccccc12 | 92.8% |
| O=C1c2cccc3cc([N+](=O)[O-])cc(c23)C(=O)N1CCN1CCCC1 | -20.7% (active) |
| Cc1cc(O)c2c(c1O)C(=O)C13C(=C2O)C(=O)C2C(O)C1C1C(O)C3C(=O)C3=C(O)c4c(O)cc(C)c(O)c4C(=O)C321 (centres undefined) | -47.2% (active) |
| CC1CCC2(C(=O)O)CCC3(C)C(=CCC4C5(C)CC(O)C(O)C(C)(CO)C5C(O)CC43C)C2C1C (centres undefined) | 99.6% |
| COc1ccc2oc(-c3ccc(Cl)cc3)c(N3CCN(C)CC3)c2c1 | -6.28% (active) |
| Cc1cc(N=C2C=CC(=[N+](C)C)C=C2)c(N)cc1N | 89.3% |
| O=[N+]([O-])c1cc(S(=O)(=O)Nc2ccccc2)ccc1Cl | 102% |
| O=C(NC(=S)Nc1ccccn1)c1ccccc1 | 88.6% |

Source: PubChem BioAssay (NCI)
